Compound activity deposited in PubChem BioAssay by National Center for Advancing Translational Sciences (NCATS).
Luc counter: counter-screen: inhibitors of Kinase-Glo firefly luciferase | Potency, µM (doses to about 38.3 µM), usual class: inhibitors | Q27757 | actives 0.28% (n = 200,000) | Kinase-Glo luciferase, ATP luminescence, 8 min; also: nearly all actives have a fitted effect of over 60% in size
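Compounds were added to a substrate mix at pH 7.2 (50 mM imidazole, 10 uM ATP, within the enzyme's linear range), followed by Kinase-Glo detection reagent; luminescence was measured after 8 minutes at ambient temperature.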
RORg inh: inhibitors of mouse ROR gamma transcriptional activity; P51450; Drosophila S2 Gal4-RORgamma UAS-luciferase reporter, 20 h; Potency, µM (doses to about 53.6 µM), hits mostly inhibitors; actives 5.4% (n = 310,000); AID 2551; also: nearly all actives have a fitted effect of over 60% in size
Target sequence (P51450 whole entry, looked up, the tested form may be a part): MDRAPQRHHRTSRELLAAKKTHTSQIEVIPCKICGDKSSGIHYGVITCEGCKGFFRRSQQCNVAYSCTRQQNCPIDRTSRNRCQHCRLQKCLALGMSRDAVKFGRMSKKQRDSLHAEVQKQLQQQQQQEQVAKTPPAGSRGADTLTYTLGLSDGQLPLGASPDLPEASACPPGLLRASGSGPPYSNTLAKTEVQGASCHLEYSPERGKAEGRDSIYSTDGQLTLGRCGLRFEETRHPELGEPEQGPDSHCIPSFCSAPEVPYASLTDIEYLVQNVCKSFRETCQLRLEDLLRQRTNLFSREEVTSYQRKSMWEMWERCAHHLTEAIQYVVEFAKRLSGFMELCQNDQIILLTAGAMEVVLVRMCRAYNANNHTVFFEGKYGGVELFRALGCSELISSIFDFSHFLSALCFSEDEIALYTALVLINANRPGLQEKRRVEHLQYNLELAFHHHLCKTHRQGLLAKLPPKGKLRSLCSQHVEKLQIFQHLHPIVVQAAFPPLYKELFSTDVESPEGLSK
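Luminescence from a UAS-regulated Photinus luciferase reporter in stably transfected Drosophila Schneider cells is measured; decreased signal marks ROR gamma inhibition. Fusion expression is induced by 700 uM copper sulfate for 20 hr.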
VP16 counter: inhibits Gal4-VP16 luciferase reporter, ROR gamma counter-screen; Potency, µM (top dose mostly 53.6 µM), usual class: inhibitors; Drosophila S2 Gal4-VP16 UAS-luciferase, luminescence, 20 h; AID 2546; actives 3.5% (n = 310,000);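 also: Gal4-VP16 expression switched on by copper sulfate through the metallothionein promoter; nearly all actives have a fitted effect of over 50% in size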
Hits are given with their value; i = inactive; ? = inconclusive; nt = no result given; [ ] = dose if it differs, or a comment. An excerpt weighted towards active compounds, which were near 6.4% of everything screened. Calls follow the shape of the dose curve; as a rule, active = well fitted curve in the direction sought with a large enough effect; inconclusive = small, poorly fitted or top-dose-only effect, or another doubt; inactive = no such curve, though single readings can be large; an effect the other way counts as inactive or inconclusive.

SMILES	Luc counter	RORg inh	VP16 counter
CS/C(N)=N/N=C/c1cc(Br)cc(Br)c1O	nt	0.63µM	2.5µM
Cc1cc(C)cc(NC(=O)CSc2nnc(Cc3cccn3C)n2-c2ccc(F)cc2)c1	i	?	11µM
CCCC(=O)NC(c1ccc(OC)cc1)c1ccc2cccnc2c1O (centres undefined)	i	1.78µM	4.47µM
O=C(CNc1cc(S(=O)(=O)N2CCOCC2)ccc1N1CCCC1)N1CCc2ccccc21	i	i	i
Cc1ccc(SC(CC(=O)c2ccc(F)cc2)C(=O)O)cc1 (centres undefined)	nt	?	i
O=C(/C=C/Nc1ccc([N+](=O)[O-])cc1Br)c1cccc2ccccc12	i	2.51µM	?
CCOc1ccc(N(C)C(=O)CCc2nnc3ccc(N4CCCCC4)nn23)cc1	nt	i	i
CCOc1cc(/C=N/NC(=O)C(OC)c2ccccc2)ccc1O (centres undefined)	nt	i	i
O=C(NNC1=C(C(=O)C(F)(F)F)CCC1)c1ccc(Br)cc1	i	?	?
COC(=O)c1cn[nH]c1NC(=S)Nc1ccc(C)cc1Cl	i	2.8µM	3.5µM
CC(C)=CCC1=C(OCC(=O)O)C(=O)c2ccccc2C1=O	i[7.66 µM]	?	2.2µM
CN(C1CCS(=O)(=O)C1)S(=O)(=O)c1ccccc1 (centres undefined)	i	i	?
Cc1cc([N+](=O)[O-])nn1CC(=O)NNC(=S)Nc1ccc(F)cc1	i	14µM	?
COC(=O)c1ccc(NC(=O)c2ccc3nc(C)sc3c2)cc1	nt	i[1.91 µM]	i
CCc1ccc(NC(=S)N2CCCC2)cc1	nt	?	i
COc1ccc(CN2CCN(C(=O)CN3C(=O)C4C5C=CC(C5)C4C3=O)CC2)c(OC)c1OC (centres undefined)	i	i	6.3µM
CCn1c(NCc2ccc(N(C)C)cc2)nc2ccccc21	i	i	i
Cc1ccc(S(=O)(=O)N2CCN(c3ccc(C(=O)N4CCOCC4)cc3[N+](=O)[O-])CC2)cc1	i	?	i
COc1ccccc1NC(=S)N(Cc1ccccc1)Cc1ccccn1	i	11.2µM	?
C=C(C)Cn1c(SCC(=O)N/N=C/c2cccc(O)c2)nc2ccccc2c1=O	i	i	?
CCNNC(=O)C(O)(c1cccc(C)c1)c1cccc(C)c1	i	i	i
Nn1c(SCC(=O)Nc2ccccc2C(F)(F)F)nncc1=O	nt	?	i
CCOC(=O)c1cnc2c(cnn2CC)c1NN=C(C)C	i	i	i
Clc1cccc(/C=N/Nc2ncnc3ccccc23)c1	i	1.3µM	4.5µM
COc1ccc(-n2c(SCC(=O)Nc3cccc4ccccc34)nc(O)cc2=O)cc1	nt	35µM	i
SMILES	Luc counter	RORg inh	VP16 counter
CCn1c(CN2CCN(CCO)CC2)nc2ccccc21	i	i	i
Cc1cc(C)nc(NC(=O)c2cc3ccccc3o2)n1	i	i	i
CCOC(=O)c1sc(NC(=O)C2CC2)nc1C	i	?	i
N#Cc1cc([N+](=O)[O-])ccc1NC(=O)COC(=O)C12CC3CC(CC(C3)C1)C2	i	i	i
O=C(CN1CCOCC1)N/N=C/c1cccc2ccccc12	nt	i	i
O=C1CN(C(=O)c2ccc(F)cc2)c2ccccc2N1	nt	i	i
CCCn1c(C(C)NC(=O)c2ccccc2)nc2ccccc21 (centres undefined)	i	?	i
Cc1oc2cc(Br)c(O)c(Br)c2c1-c1ccccc1	nt	i	i
NC(=O)NCCc1ccccc1	nt	i	i
O=C(c1ccc(-c2cc(Cl)ccc2Cl)o1)N1CCOCC1	i	i	i
Cc1ccc(NC(=O)c2sc3ccccc3c2Cl)nc1	i	?	?
CSc1nnc2c3ccccc3n(CCc3ccccc3)c2n1	i	i	i
COc1ccccc1CNC(=O)c1cc2c(=O)[nH]c3ccccc3c2n1C	i	i	i
c1ccc(C(CCN2CC3CCC(CC3)C2)c2ccccc2)cc1	i[7.66 µM]	nt	nt
Cc1c(C(C)C)c(=O)n(-c2ccc(S(=O)(=O)N3CCOCC3)cc2)n1C	i	i	i
N#CCC(=O)N/N=C/c1cn(Cc2ccc(Cl)c(Cl)c2)c2ccccc12	nt	i	?
Cc1cc(OCc2cccc(Cl)c2)c(C)cc1CN1CCOCC1	i	i	i
COC(C(=O)Nc1ccc(F)cc1)c1ccccc1 (centres undefined)	i	i	i
CCCC1O[C@@H]2C[C@H]3[C@@H]4CCC5=CC(=O)C=C[C@]5(C)[C@H]4[C@@H](O)C[C@]3(C)[C@]2(C(=O)CO)O1 (some centres undefined)	i	13µM	i
CCCN1CCN(C(=O)C2CCCN(c3ncnc4c3nc3n4CCCCC3)C2)CC1 (centres undefined)	nt	i	i
COc1c(Br)cc(/C=N/n2c(-c3ccccc3)n[nH]c2=S)c(O)c1Br	nt	12.6µM	?
O=C(NC(=S)N1CCN(c2ccccn2)CC1)c1ccco1	i	0.178µM	3.16µM
CC(C)Cn1c(N)c(C(=O)COC(=O)c2ccc3c(c2)OCCO3)c(=O)n(C)c1=O	i	i	i
CCCCC(=O)NC(c1ccc(C(C)C)cc1)c1ccc2cccnc2c1O (centres undefined)	nt	2.51µM	2.82µM
O=C(NC(=S)Nc1ccccc1Cl)c1ccco1	nt	13µM	?
SMILES	Luc counter	RORg inh	VP16 counter
O=C1CN(C(=O)COC(=O)c2ccc[n+]([O-])c2)c2ccccc2N1	i	i	i
COc1ccc(-c2c(C)nn3c(NC4CCCC4)cc(C)nc23)cc1OC	nt	i	i
CC(=O)N1c2ccc(S(=O)(=O)N(C)CC(=O)NC(C)c3ccccc3)cc2CC1C (centres undefined)	nt	i	i
Cc1ccc(NC(=S)NCCN(C2CCCCC2)C2CCCC2)cc1C	i	5µM	i[10 µM]
CCC(=O)NC(c1ccccc1Cl)c1c(O)ccc2ccccc12 (centres undefined)	i	i	i
O=C(N/N=C/c1cccnc1)c1cccc(Br)c1	nt	i	i
CCC(=O)/C=C/C1C(C)=CCCC1(C)C (centres undefined)	nt	i	i
CC(C)(C)N=Cc1c(O)ccc2oc3c(c12)CCCC3	nt	i	i
O=C(CCCn1c(=O)c2ccccc2n(CC(=O)N2CCN(c3ccccc3)CC2)c1=O)NCc1ccco1	i	i	i
CCOc1ccc(NC(=S)NC(=O)c2cccnc2)c([N+](=O)[O-])c1	nt	20µM	18µM
CCCCC(=O)NC(=S)NNC(=O)c1ccc(Cl)cc1Cl	i	11µM	i
COc1cc(OC)c(OC)cc1/C=C(\C#N)C(=O)NCc1cccs1	nt	i	i
C=CCNC(=S)Nc1nc2c(cc1C(=O)OCC)COC(C)(C)C2	nt	10µM	i
C/C(=N\NC(=O)c1ccccc1NC(=O)c1ccc(Cl)cc1)c1ccncc1	1.3µM	0.56µM	0.89µM
Oc1ccc(/C=N/NC(=S)N/N=C/c2ccc(O)cc2)cc1	4.5µM	i	i
COc1cccc(-c2n[nH]c(=S)n2Cc2ccco2)c1	nt	16µM	?
CN1CCN(C(=S)NC(=O)c2ccco2)CC1	i	3.55µM	14.1µM
Clc1ccc2[nH]c3c(N4CCC5(CC4)OCCO5)ncnc3c2c1	i	?	?
COC(=O)c1c(NC(=O)C(C)(C)C)sc2c1C(C(=O)OC)CC2 (centres undefined)	i	i	i
CC(C)(C)c1csc(NC(=O)c2ccccc2O)n1	nt	?	2.5µM
CCC(C)(C)C1CCC(=NNc2nc3ccccc3[nH]2)CC1 (centres undefined)	i	11.2µM	?
